Screening results as filed in PubChem.
NPR1 antag = antagonists of human natriuretic peptide receptor Npr1. P16066. HEK293 hNpr1 GloSensor cGMP, ANP-stimulated luminescence. Potency, µM (doses to about 46.3 µM), for the others: top-dose activity change, negative = inhibition, hits mostly inhibitors. actives 1.6% (n = 76,000); calls by dose curve; also: nearly all actives have a fitted effect of over 60% in size
Target sequence (P16066 whole entry, looked up): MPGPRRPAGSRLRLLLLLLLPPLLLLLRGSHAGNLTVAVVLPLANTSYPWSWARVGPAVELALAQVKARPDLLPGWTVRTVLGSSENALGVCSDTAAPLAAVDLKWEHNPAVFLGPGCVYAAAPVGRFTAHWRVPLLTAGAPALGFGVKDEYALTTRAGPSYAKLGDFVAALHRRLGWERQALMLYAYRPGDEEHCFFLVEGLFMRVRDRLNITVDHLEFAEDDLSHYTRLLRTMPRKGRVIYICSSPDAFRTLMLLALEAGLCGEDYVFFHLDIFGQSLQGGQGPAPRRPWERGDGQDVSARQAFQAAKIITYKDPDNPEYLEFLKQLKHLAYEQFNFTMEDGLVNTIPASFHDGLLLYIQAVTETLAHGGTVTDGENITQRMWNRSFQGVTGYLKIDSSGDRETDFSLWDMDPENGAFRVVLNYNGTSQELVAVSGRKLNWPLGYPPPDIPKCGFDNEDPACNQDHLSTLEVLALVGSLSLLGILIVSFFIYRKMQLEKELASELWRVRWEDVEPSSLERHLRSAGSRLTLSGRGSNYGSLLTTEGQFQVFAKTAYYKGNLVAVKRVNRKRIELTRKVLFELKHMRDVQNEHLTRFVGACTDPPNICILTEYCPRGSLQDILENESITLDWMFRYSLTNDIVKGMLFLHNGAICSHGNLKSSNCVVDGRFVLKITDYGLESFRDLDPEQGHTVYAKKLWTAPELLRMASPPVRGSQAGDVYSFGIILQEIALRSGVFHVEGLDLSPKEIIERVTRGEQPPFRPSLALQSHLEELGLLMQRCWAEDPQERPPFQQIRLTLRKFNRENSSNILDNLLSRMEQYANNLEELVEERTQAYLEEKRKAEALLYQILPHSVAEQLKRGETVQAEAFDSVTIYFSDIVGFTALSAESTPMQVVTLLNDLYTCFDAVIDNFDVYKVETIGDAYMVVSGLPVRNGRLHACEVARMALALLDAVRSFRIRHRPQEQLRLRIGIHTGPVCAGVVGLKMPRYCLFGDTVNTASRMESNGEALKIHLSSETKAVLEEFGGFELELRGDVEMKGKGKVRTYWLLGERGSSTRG
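HEK293 cells stably expressing human Npr1 and cGMP GloSensor pGS-40F, loaded 2 h with 2% GloSensor reagent, given compound 30 min at room temperature. Luminescence read before and 20 min after 0.1 nM hNppA.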
HEK cytotox = HEK 293 cell cytotoxicity | HEK 293 viability, ATP luminescence (CellTiter-Glo), 48-72 h | Potency, µM (doses to about 115 µM), without a hit: at the highest dose activity change, negative = cytotoxicity, usual class: inhibitors | actives 6.6% (n = 94,000) | AID 1345083; also: nearly all actives have a fitted effect of over 60% in size
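HEK 293 cells at 250 cells/well were exposed to compounds by pintool transfer for 48 or 72 hr at 37 degree Celsius, 5% CO2. Viability was read as ATP-coupled luminescence with CellTiter-Glo after 10 min at room temperature.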
Luciferase inh = inhibitors of firefly (Photinus pyralis) luciferase; P08659; purified P. pyralis luciferase, luminescence, biochemical; Potency, µM (series often up to 115 µM), most hits filed as inhibitors; actives 2.5% (n = 76,000); AID 1347043; also: nearly all actives have a fitted effect of over 65% in size
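Cell-free enzyme assay, 10nM P. pyralis luciferase, luciferin and ATP each at 10uM. Inhibition profiled over a 6-point titration, read as luminescence.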
3T3 cytotox = cytotoxic compounds in NIH 3T3 cells. NIH 3T3 viability, CellTiter-Glo ATP luminescence, 48-72 h. Potency, µM (highest dose often 96.7 µM), for the others: at the highest dose activity change, negative = cytotoxicity, hits mostly inhibitors. actives 4.3% (n = 94,000). AID 1345082; also: nearly all actives have a fitted effect of over 55% in size
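NIH 3T3 cells at 400 cells/well received 23 nL of compound by pintool and were incubated 48 or 72 h at 37 °C. Viability was read as ATP-coupled CellTiter-Glo luminescence.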
* marks the source's active call; other numbers are inactive results; i = inactive; u = inconclusive; x = no result shown; ! = not active in a repeat; [ ] = dose if it differs, or a comment. Most compounds without a hit are left out; they make up all but 11% or so of the library. Unless noted, calls follow the shape of the dose curve; as a rule, active = well fitted curve in the direction sought with a large enough effect; inconclusive = small, poorly fitted or top-dose-only effect, or another doubt; inactive = no such curve, though single readings can be large; an effect the other way counts as inactive or inconclusive. % is scaled to controls: 0 for no effect and ±100 for the full control effect; potency is read from the fitted curve at half-maximal effect.

SMILES | NPR1 antag | HEK cytotox | Luciferase inh | 3T3 cytotox
O=C1NCc2ccccc2CC12CCN(Cc1ccc(-c3ccccc3)cc1)C2 (stereo not given) | x | 35µM* | x | 35µM*
CN1c2cc(C(=O)Nc3cccc(OC(F)(F)F)c3)ccc2C(=O)N2CCCC21 (stereo not given) | -5% | u | i | 35µM*
Cc1nc(CN2Cc3nc(-c4ccccc4)ccc3OCC2=O)cs1 | 5%[70.6 µM] | -24%[172 µM] | i | u
C#CCNC(=O)c1nc(-c2cccc(C(F)(F)F)c2)c2ccccn12 | -24%[70.6 µM] | 50µM* | i | u
O=C(c1ccncc1)N1CC(Oc2ccccc2-c2nc(-c3cnccn3)no2)C1 | 0% | -30% | i | -4%
CN1CCN(C(=O)c2ccc3nnc(-c4cc(C(F)(F)F)cc(C(F)(F)F)c4)n3c2)CC1 | x | i | x | -11%
CCOc1cc(C(=O)NC2CCN(c3cc(-c4ccccc4)[nH]n3)CC2)cc(OCC)c1OCC | -1% | 45µM* | i | u
COc1ccccc1CNC[C@H]1O[C@H](Cc2cc(CN(C)C)on2)CC[C@@H]1O | -3%[70.6 µM] | -26%[172 µM] | i | -18%[174 µM]
N#Cc1ccc(OCc2nc3c(n2Cc2ccccc2)C(=O)N(CC2CC2)CCN3)cc1 | u | u | u | -61%[138 µM]
COc1ccccc1-c1ccc(C(=O)N2CCC(NC(=O)Cc3ccc(F)cc3)CC2)cc1 | x | u | x | 45µM*!
CCC1(N2CCN(C)CC2)CCN(S(=O)(=O)c2ccccc2)C1 (stereo not given) | -6% | -3% | i | -4%
COCC(=O)Nc1nc2c(s1)C[C@@H]1[C@](C)(CO)[C@H](O)CC[C@@]1(C)[C@@H]2CC(=O)N1CCC(C)CC1 | 0% | i | i | -6%
COc1cccc(S(=O)(=O)N2CCn3nnc(CCC(=O)N4CCOCC4)c3C2)c1 | x | -18% | x | -21%
COc1ccc(C(=O)N2CCCC(c3nc(-c4cccnc4)no3)CCNC(=O)CC2)c(OC)n1 (stereo not given) | 9% | -1% | i | i
Cc1cccc(CN2CCOc3c(O)cc(-c4ccccc4C)cc3C2)n1 | -2% | u | i | u
CC1(CNc2ccccc2)COc2ccc(C(=O)NCCOc3ccccc3)cc2N1 (stereo not given) | u | 40µM* | u | 32µM*
CC[C@H]1CN(C(=O)N2CCOCC2)CC[C@H]1CC(=O)Nc1nccs1 | 3%[70.6 µM] | u | i | 50µM*
COc1ccc(S(=O)(=O)Nc2ccc3n(c2=O)C[C@H]2C[C@@H]3CN(C(=O)Nc3cc(OC)cc(OC)c3)C2)cc1 | 1% | -2% | i | 50µM*
N#Cc1cccc(NC(=O)c2cccc(CN3CCN(CCO)CC3)c2)c1 | -18% | u | i | -7%
COc1ccc(N2CCN(c3nc(C(=O)NC4CC4)cs3)CC2)cc1 | u | 32µM* | i | 28µM*
COc1ccc(C(=O)N2CCC(c3nn(-c4ccccn4)c(=O)[nH]3)CC2)cc1 | x | i | x | 2%
O=C(COc1ccccc1)NC[C@H]1COCc2nc3cc(F)ccc3n21 | u | 79µM* | i | u
CN1CCC(NC(=O)c2ccc3c(c2)n(Cc2ccc(F)cc2)c(=O)c2ccnn23)CC1 | 3% | 25µM* | i | 22µM*
COCCn1c(=O)c2c(n1Cc1ccccc1)CN(C(=O)c1cc3ccccc3[nH]1)CC2 | 1%[70.6 µM] | -11%[172 µM] | i | u
O=C(O)COc1ccc(-c2nccc3c2C(=O)N(Cc2ccccc2)CC(COc2ccc(Cl)cc2)O3)cc1 (stereo not given) | 0% | 0% | 50µM* | u
SMILES | NPR1 antag | HEK cytotox | Luciferase inh | 3T3 cytotox
O=C(c1ccn[nH]1)N1CC=C(c2cnc3cnc(-c4ccccc4)cn23)CC1 | -1%[70.6 µM] | -21%[172 µM] | i | 22µM*
COc1ccc(-n2cc(CN3CCC(O)CC3)c(-c3cccc(F)c3)n2)cc1 | -1% | u | 40µM* | 79µM*
CC(=O)N1Cc2ccccc2CC2(CCCCN2Cc2ccccc2)C1 (stereo not given) | x | u | x | -3%
CN1CCN(C(=O)c2ccnc(-c3nnc4ccc(N(C)c5ccccc5)nn34)c2)CC1 | 4%[70.6 µM] | -2%[172 µM] | i | 10µM*
COc1ccc(Cl)cc1-c1ccc2c(c1)C(=O)N1C[C@@H](NS(=O)(=O)c3ccc(F)cc3)C[C@H]1C(=O)N2 | -28% | 35µM* | i | u
CCc1nc2c(c(-c3ccc(O)cc3)n1)CN(Cc1ccc(C)cc1)CC2 | 8% | u | i | -27%
N#Cc1cccc(C(=O)N2CCN3CCS(=O)(=O)N(C4CC4)C(=O)C3C2)c1 (stereo not given) | x | i | x | -12%
O=C(Nc1ccc(Cl)cc1)c1nc2c(o1)CCN(Cc1cccc(O)c1)CC2 | 2µM* | 32µM* | 25µM* | u
CSc1ccc(-c2cccc(CN3CCC(N[S+](=O)([O-])c4c(C)noc4C)CC3)c2)cc1 | x | u | x | 14µM*
Cc1ccc(-c2cn3cc(C(=O)NC4CCCCCC4)nc3s2)cc1 | x | -18% | x | -31%
COc1ncccc1Nc1cnc2ccc(N(C)C)nn12 | -8%[70.6 µM] | u | i | u
Cc1ccc(-c2nc(C(=O)NCc3cc(F)cc(F)c3)no2)cc1 | 5% | 32µM* | i | u
CC(C)Nc1ncnc2c1CN(C1CCCC1)C(=O)CN2C | x | -10%[172 µM] | x | -16%[138 µM]
COc1ccccc1-n1c(=O)c(C(=O)N2CCN(C(=O)Cc3ccccn3)CC2)nc2cccnc21 | x | 2% | x | -7%
CC(C)C[C@@H]1N[C@H](C(=O)NCc2ccccn2)Cc2c[nH]c3cccc1c23 | -18%[70.6 µM] | 28µM* | i | u
Cc1nn(-c2ccccc2)c2c1C(C)N(C1CN(C(=O)c3ccc(C(F)(F)F)cc3)C1)C2=O (stereo not given) | x | 40µM* | x | u
O=C(c1ccc2[nH]ccc2c1)N1CCC2(CC1)Nc1ccccc1NC2=O | -10% | 40µM* | i | -14%
COc1ccc(S(=O)(=O)N2CCC(Oc3ncccc3C(=O)N3CCOCC3)C2)cc1 (stereo not given) | -11% | 14% | i | 5%
COCc1ccc2c(c1)c(OC(C)(C)C(=O)NC1CCC(O)CC1)nn2Cc1ccccc1 (stereo not given) | -2% | -31% | i | 40µM*
CSc1cccc(NC(=O)Cn2c(-c3ccc(F)cc3)nc(C)c(CCO)c2=O)c1 | -17% | 32µM* | i | u
Cn1ncc2c(C(=O)N3CCCCC3)cc(-c3ccccc3C(F)(F)F)nc21 | x | u | x | -38%
Cc1ccc(C(CC(=O)N2CCN(c3ccc([N+](=O)[O-])cc3)CC2)c2cn(C)c3ccccc23)cc1 (stereo not given) | 0% | u | i | -23%
Cn1cc(CN2CCNc3cc(Nc4cccnc4)ncc3C2)cn1 | 1%[70.6 µM] | u | i | u
O=C(NCC1CC1)c1ccc2nnc(-c3ccoc3)n2c1 | x | 5%[172 µM] | x | -8%[138 µM]
Cn1c(=O)c2ccnn2c2ccc(C(=O)NCC3CCN(Cc4cccc(F)c4)CC3)cc21 | 2% | 79µM* | i | u
